# PrP 5UTR inh – inhibition of PrP 5' UTR reporter expression; cell-based PrP 5' UTR mRNA reporter, plate reader; inhibition, % (no concentration beside the values); 0.35% of 340,000 active; in the data active means inhibition above about 52%; further: 0 = median of the neutral control wells
# PrPC surface inh – reduces human prion protein on the cell surface | P04156 | cell surface PrPC, TR-FRET read-out | inhibition, % at 13.8 µM | 0.43% of 370,000 active | AID 720596; in the data active means inhibition above about 24%; further: 0% = median of the test wells and 100% = reference compound wells
# MazF activator – increases E. coli MazEF RNase cleavage of RNA. FAM/BHQ RNA-DNA oligo cleavage fluorescence, 5 h. activation, % at 20 µM. 0.32% of 350,000 active; in the data active means activation above about 50%
# BJeLR viability – BJeLR cell viability loss; BJeLR (HRASV12) viability, CellTiter-Glo ATP luminescence, 48 h; inhibition, % (no concentration beside the values); 0.17% of 300,000 active; AID 1554; in the data active means inhibition above about 50%
# PrPC TRFRET cf – cell surface PrPC inhibition, TR-FRET confirmation. inhibition, % at 13.8 µM. 65% of 1,500 active. cell surface PrPC level. AID 743200. shares compounds with PrPC surface inh; in the data active means inhibition above about 25%
# LD9 tox – LD9 cell cytotoxicity, PrPc inhibitor counter-screen; LD9 cells cytotoxicity, luminescence viability; AID 743201; 29% of 1,500 active; inhibition, % at 13.8 µM; shares compounds with PrPC surface inh; in the data active means inhibition above about 9.5%
# * marks the source's active call; other numbers are inactive results; / = no result given. A selection: hits, their analogues and other compounds. The true share with any hit is near 1.1%.
SMILES,PrP 5UTR inh,PrPC surface inh,MazF activator,BJeLR viability,PrPC TRFRET cf,LD9 tox
CCOC(=O)c1sc2nc(CC(=O)OC)nc(NCc3ccco3)c2c1C,-9,-2,-3,-2,/,/
Cn1c(CCNC(=O)C2CCCCC2)nc2cc([N+](=O)[O-])ccc21,1,-16,1,6,/,/
O=C(Nc1ccc2c(c1)OCO2)c1cc(C2CCCCN2S(=O)(=O)c2ccccc2)on1 (stereo not drawn),/,47*,/,/,40*,0
COc1cc(/C=N/O)ccc1OCc1ccc(Cl)cc1,/,12,/,-8,/,/
C=CCn1c(=O)c2ccccc2n2c(SCC(N)=O)nnc12,-17,36*,11,1,35*,2
COC(=O)c1cc2c(c3c4ccccc4n(S(=O)(=O)c4ccccc4)c13)C(=O)N(Cc1ccc(C(F)(F)F)cc1)C2,/,3,/,/,/,/
O=S(=O)(CCN1CCN(c2ccccc2O)CC1)c1cc(Cl)ccc1Cl,-14,36*,0,/,3,-2
Cc1c(Br)c(=O)oc2cc(OCC(=O)N3C[C@H]4C[C@@H](C3)c3cccc(=O)n3C4)ccc12,-5,38*,1,-2,55*,-3
COc1cccc2sc(Nc3nnc(-c4ccc(F)cc4)o3)nc12,-36,27*,6,4,33*,-3
COc1ccc2[nH]c(C(=O)N/N=C/c3ccc(O)cc3O)cc2c1,35,32*,-12,38,40*,19*
CCCCn1c(NS(=O)(=O)c2ccccc2)c(C(=O)OCC)c2nc3ccccc3nc21,-9,-4,3,4,/,/
CN(C(=O)CSc1nc(-c2ccc(F)cc2)cs1)C1CCS(=O)(=O)C1 (stereo not drawn),-8,-6,3,8,/,/
COC(=O)N1C[C@H](Oc2cccc3ccccc23)[C@H]2C[C@@H]1c1ccccc1O2,/,7,/,/,/,/
COc1cccc(OC(=O)CSc2nnc(-c3ccccc3Br)o2)c1,-25,32*,-4,9,38*,1
COc1ccc(N(C)S(=O)(=O)c2cccc(C(=O)NC3CCCCC3C)c2)cc1 (stereo not drawn),-1,26*,4,-8,12,-4
O=C(CSc1ncnc2ccccc12)NCCCO,-5,36*,5,4,32*,-7
COCc1cc(C)nc(SCc2ccccc2Cl)c1C#N,-4,25*,-13,-18,7,-4
NC(=O)c1ncn([C@@H]2O[C@H](C(=O)Nc3ccc(C(=O)N4CCCCC4)cc3)[C@@H](O)[C@H]2O)n1,/,-8,/,/,/,/
Cn1cnnc1SCC(=O)c1c(N)n(Cc2ccccc2)c(=O)n(C)c1=O,-24,36*,10,3,19,-7
Cc1ccc(-c2nc3ncccn3c2NC(=O)Nc2ccc(OC(F)(F)F)cc2)cc1,/,-5,/,/,/,/
CC(C)C[C@H]1COc2cccc(N3CCCC3)c2S(=O)(=O)N1,/,7,/,/,/,/
CC(=O)Nc1cccc(-c2nnc(-c3ccccc3)o2)c1,-67,8,21,-1,/,/
COc1ccc(C(CC(=O)O)NC(=O)c2sc3ccccc3c2Cl)cc1 (stereo not drawn),-16,34*,-9,1,38*,-4
COC1=CC(=O)c2c(ccc3ncnc(N)c23)C1=O,32,61*,11,/,84*,98*
Fc1ccc2[nH]c3c(N4CCc5ccccc5C4)ncnc3c2c1,/,26*,8,7,35*,20*
SMILES,PrP 5UTR inh,PrPC surface inh,MazF activator,BJeLR viability,PrPC TRFRET cf,LD9 tox
CCCc1c(-c2ccc(OC)cc2)ncn1CCc1ccccc1OC,/,17,/,/,/,/
CCCNC(=O)CSc1nc(COc2ccccc2)nc2ccccc12,-24,29*,-1,-3,41*,-3
Fc1ccc(NC(=S)Nc2nccs2)cc1,-54,32*,5,7,20,5
COc1ccc(C)cc1CN1C(=O)c2ccccc2C1=O,-10,28*,-1,7,-4,-5
Cc1c(C(=O)O)oc2c3c(ccc12)OCCO3,-29,26*,4,1,31*,1
O=C(c1ccccc1)c1cc([N+](=O)[O-])ccc1N1CCOCC1,-2,-16,-1,50,/,/
CCc1cc2c(=O)c(-c3ccc4c(c3)OCCO4)coc2c(CN2CCCCC2C)c1O (stereo not drawn),-19,12,-1,-2,/,/
CC(=O)Nc1ccc2[nH]c(C)c(CC=C(Cl)Cl)c(=O)c2c1,-9,37*,5,-3,54*,-3
N#Cc1c(SCC(=O)Nc2nncs2)sc2c(O)cc(=O)[nH]c12,12,27*,-10,0,1,-4
COC(=O)c1ccc(-n2c(C)cc(C(=O)CSc3ccc(NC(C)=O)cc3)c2C)cc1,-5,9,3,1,/,/
Brc1ccc2ncnc(NCc3ccccc3)c2c1,15,48*,3,10,50*,12*

# High-throughput results: PubChem, several laboratories
